Measured values taken from PubChem BioAssay AID1159580 (chemical genetic matrix, 2015).
“And” between values parts separate entries of the source, which are not always exact repeats. Equal values may be shown once. Hit rate of the full screen: of about 5,500 compounds, about 2,000 (36%) were called active. About 18% were inconclusive and are not listed. Cut-off read from the data, not from the text of the source: active = normalized growth mostly below about 0.91 (no sharp cut-off); inconclusive = no clear call, values can overlap the other calls; inactive = mostly above about 0.92. Some of the results follow.

Experiment: chemical genetic growth profiling, strain panel (AID 1159580);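 note: tested at 20 µM; growth read once vehicle control cultures reached saturation at 30 °C; 1 = growth at the plate median or of vehicle wells; lower values mean less growth of the strain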
Conditions: S. cerevisiae deletion strains, growth OD

Measured: normalized growth

COC(=O)[C@H]1[C@H]2C[C@H]3c4[nH]c5cc(OC)ccc5c4CCN3C[C@H]2C[C@@H](OC(=O)c2cc(OC)c(OC)c(OC)c2)[C@@H]1OC
inactive: locus YAL021C, strain ccr4, active compounds read low 0.989 | locus YAL026C, strain drs2, active compounds read low 1.02 | locus YAL030W, strain snc1, active compounds read low 1.01 | locus YBL061C, strain skt5, active compounds read low 1.02 | locus YBR009C, strain hhf1, active compounds read low 0.996 | locus YBR021W, strain FUR4, active compounds read low 0.998 | locus YBR023C, strain chs3, active compounds read low 1.01 | locus YBR171W, strain sec66, active compounds read low 1.02 | locus YBR229C, strain ROT2, active compounds read low 1 | locus YBR231C, strain swc5, active compounds read low 1.01 | locus YBR279W, strain paf1, active compounds read low 1.01 | locus YCL011C, strain gbp2, active compounds read low 1.01 | locus YCL016C, strain dcc1, active compounds read low 1.01 | locus YCL029C, strain bik1, active compounds read low 0.971 | locus YCL061C, strain MRC1, active compounds read low 1.01 | locus YCL069W, strain vba3, active compounds read low 1.01 | locus YCR088W, strain abp1, active compounds read low 1.01 | locus YDL005C, strain med2, active compounds read low 1.01 | locus YDL035C, strain GPR1, active compounds read low 1.05 | locus YDL040C, strain nat1, active compounds read low 1.01 | locus YDL074C, strain BRE1, active compounds read low 0.976 | locus YDL101C, strain DUN1, active compounds read low 0.986 | locus YDL185W, strain tfp1, active compounds read low 0.966 | locus YDL192W, strain arf1, active compounds read low 1.02 | locus YDR001C, strain nth1, active compounds read low 1.01 | locus YDR069C, strain doa4, active compounds read low 1 | locus YDR101C, strain arx1, active compounds read low 0.977 | locus YDR137W, strain rgp1, active compounds read low 1.03 | locus YDR159W, strain sac3, active compounds read low 1.02 | locus YDR162C, strain NBP2, active compounds read low 1.02 | locus YDR195W, strain ref2 1 | locus YDR297W, strain sur2, active compounds read low 1.01 | locus YDR318W, strain mcm21, active compounds read low 0.992 | locus YDR334W, strain swr1, active compounds read low 1.02 | locus YDR335W, strain msn5, active compounds read low 1.02 | locus YDR388W, active compounds read low 0.983 | locus YDR392W, strain spt3, active compounds read low 0.925 | locus YDR502C, strain sam2, active compounds read low 0.929 | locus YEL003W, strain gim4, active compounds read low 1.02 | locus YEL037C, strain rad23, active compounds read low 1.02 | locus YEL061C, strain CIN8 (second series), active compounds read low 1.01 | locus YEL061C, strain CIN8, active compounds read low 1 | locus YER015W, strain faa2, active compounds read low 1 | locus YER016W, strain bim1, active compounds read low 1.01 | locus YER110C, active compounds read low 0.975 | locus YER111C, strain swi4, active compounds read low 1.01 | locus YER155C, strain BEM2 (second series), active compounds read low 0.975 | locus YER155C, strain BEM2, active compounds read low 1 | locus YER167W, strain BCK2, active compounds read low 1.01 | locus YFR010W, strain ubp6, active compounds read low 1.01 | locus YGL078C, strain dbp3, active compounds read low 1.02 | locus YGL086W, strain mad1, active compounds read low 0.999 | locus YGL167C, strain pmr1, active compounds read low 1.02 | locus YGL173C, strain kem1, active compounds read low 1.02 | locus YGL227W, strain vid30, active compounds read low 1.01 | locus YGL240W, strain doc1, active compounds read low 0.997 | locus YGL248W, strain PDE1, active compounds read low 0.987 | locus YGL253W, strain hxk2, active compounds read low 1.02 | locus YGR135W, strain pre9, active compounds read low 1 | locus YGR252W, strain gcn5, active compounds read low 1.06 | locus YHR013C, strain ard1, active compounds read low 0.995 | locus YHR027C, strain rpn1, active compounds read low 1.02 | locus YHR030C, strain SLT2, active compounds read low 1.01 and 0.978 | locus YHR079C, strain IRE1 (second series), active compounds read low 0.982 | locus YHR079C, strain IRE1, active compounds read low 0.968 | locus YHR094C, strain hxt1, active compounds read low 0.993 | locus YHR129C, strain ARP1, active compounds read low 1 | locus YHR142W, strain chs7, active compounds read low 1.01 | locus YHR200W, strain rpn10, active compounds read low 0.992 | locus YIL066C, strain RNR3, active compounds read low 1.01 | locus YIL073C, strain SPO22, active compounds read low 0.923 | locus YIL125W, strain kgd1, active compounds read low 1.02 | locus YIR030C, strain dcg1, active compounds read low 0.994 | locus YJL092W, strain hpr5, active compounds read low 1.01 | locus YJL095W, strain BCK1 (second series), active compounds read low 1.01 | locus YJL095W, strain BCK1, active compounds read low 0.958 and 0.964 | locus YJL115W, strain asf1, active compounds read low 1.01 | locus YJL129C, strain trk1, active compounds read low 1 | locus YJL134W, strain LCB3, active compounds read low 0.996 | locus YJL154C, strain vps35, active compounds read low 1 | locus YJL164C, strain tpk1, active compounds read low 1 | locus YJL166W, strain qcr8, active compounds read low 0.987 | locus YJL168C, strain set2, active compounds read low 0.991 | locus YJL187C, strain SWE1 (second series), active compounds read low 0.979 | locus YJL187C, strain SWE1, active compounds read low 1.01 | locus YJR043C, strain POL32, active compounds read low 1.07 | locus YJR066W, strain TOR1, active compounds read low 0.92 | locus YJR075W, strain HOC1, active compounds read low 0.982
